# The campaign covered roughly 3,600 compounds. About 900 (25%) were called active. These entries were drawn from the full list. Potency and affinity values are given separately. Values without a mark were called inactive. The rule behind the calls is not given here.
# Biological target: Protein Tat (Human immunodeficiency virus type 1 group M subtype B (isolate HXB2)) (UniProt P04608)
# Assay: inhibitors of Tat binding to TAR RNA, dose response, counter-screen for Vif-APOBEC3G degradation inhibitor project, biochemical, fluorescence polarization, FAM-labeled TAR RNA (AID 1117361)
# Settings: outcome: dose series up to 100 µM unless noted; series mostly up to 100 µM; inhibition: at the top concentration
SMILES,inhibition,outcome
O=C(CN(C(=O)CCNC(=O)c1ccco1)c1ccccc1)NC1CCCC1,4.77%,
COc1ccc(/C=C/C2=NC(=C\N(C)C)/C(=O)O2)cc1,9.46%,
Nc1nnc(CC2=CCCCC2)s1,3.38%,
CCOc1ccc(/C=C2\NC(=S)NC2=O)cc1,,inactive
O=C(Cn1[nH]c(=O)c2ccccc2c1=O)OCC(=O)N(Cc1ccccc1)Cc1ccccc1,,inactive
CC(C)Cc1ccc(C(C)C(=N)N)cc1 (configuration not stated),4.95%,
CC(C)N(C(=O)CO/N=C/c1cccc([N+](=O)[O-])c1)C(C)C,,inactive
C=CCOc1ccc2c(c1)C(=NO)c1cc(OCC=C)ccc1-2,5.68%,
O=C(Nc1c2c(nn1-c1ccc(F)cc1)CS(=O)C2)C12CC3CC(CC(C3)C1)C2 (configuration not stated),0.68%,
CC(C)NC(=O)C1CCCN(S(=O)(=O)c2cccs2)C1 (configuration not stated),0.68%,
Cc1ccc2oc(=O)c3cnn(CC(=O)NC4CCCCC4C)c3c2c1 (configuration not stated),6.08%,
O=C(c1cnn2cccnc12)N1CCN(Cc2ccc3c(c2)OCO3)CC1,2.73%,
O=C(COc1ccccc1Cl)NCCc1ccc2c(c1)OCCO2,2.73%,
CC(=O)Nc1ccc(S(=O)(=O)N2CCN(CCCOc3ccccc3Cl)CC2)cc1,4.09%,
CCCCn1c(C(C)NC(=O)CC)nc2ccccc21 (configuration not stated),,inactive
COc1ccc(CNS(=O)(=O)c2cc(Br)cc3c2N(C(C)=O)C(C)C3)cc1 (configuration not stated),0.82%,
COCC(C)NC(=O)C1CC(c2cccc(Br)c2)=NO1 (configuration not stated),3.38%,
COc1ccc(C2C(C#N)=C(SCC(=O)Nc3ccc(C)cc3)NC3=C2C(=O)CC(C)(C)C3)cc1 (configuration not stated),6.14%,
COC(=O)CSC1=C(C#N)C(c2ccccc2)CC(=O)N1 (configuration not stated),2.03%,
CCCNC(=S)NC1CCCC1,2.7%,
Cc1ccc(C(=O)CSc2ccccn2)cc1,26.4%,
Cc1nnc(SCc2cnc(-c3ccccc3)o2)[nH]c1=O,10.1%,
CCOc1cc(C2NC(=O)NC(O)(C(F)(F)F)C2C(=O)c2ccccc2)ccc1OC (configuration not stated),2.03%,
CN(C)CCNc1ncnc2c1sc1nc(-c3ccccc3)c3c(c12)CCCC3,14.8%,

SMILES,inhibition,outcome
CSc1nc(N2CCOCC2)c2c3c(sc2n1)CCC3,1.65%,
Clc1ccccc1Nc1c2c(nc3ncnn13)CCC2,,inactive
CC(=O)NCc1c(Cl)cccc1-n1cccc1,,inactive
CCCS(=O)(=O)NCc1cn2c(C)csc2n1,14.9%,
CN(C(=O)COc1ncnc2sccc12)c1ccccc1,4.95%,
CCCCNc1nc2ccccc2nc1NS(=O)(=O)c1cccs1,13.5%,
COc1ccccc1NS(=O)(=O)c1cccs1,3.01%,
Cc1cc(/C=C2\SC(=S)NC2=O)c(C)n1-c1ccccc1,,inactive
Cc1cc(/C=C2\SC(=S)NC2=O)c(C)n1-c1ccc(O)cc1,,inactive
CCc1ccc(-n2c(SCc3c(C)noc3C)nnc2-c2ccncc2)cc1,1.36%,
Cc1noc(C)c1C(=O)N1CCc2ccccc2C1,6.82%,
CCn1c(C(=O)N2CCc3ccccc3C2)cc2sccc21,8.11%,
CCC(C)(C)C1CCc2c(sc(NC(=O)c3ccoc3C)c2C(N)=O)C1 (configuration not stated),8.78%,
COc1cc(NC(=O)c2nnn(Cc3ccc(SC)cc3)c2N)cc(OC)c1,2.7%,
Cc1ccc(SCC(=O)c2sc(-c3ccccc3)nc2C)cc1,,inactive [at 50 µM]
CS(=O)(=O)N(CC(=O)Nc1ccc2c(c1)OCO2)Cc1ccccc1,6.14%,
COC(=O)c1ccc(Cl)c(NC(=O)CN(c2ccc3c(c2)OCO3)S(C)(=O)=O)c1,2.05%,
O=C(NCc1ccc(F)cc1)c1c(O)c2cccc3c2n(c1=O)CCC3,,inactive
Cc1ccc(C(=O)Nc2nc3ccccc3n2CCN2CCCC2)cc1,2.7%,
CCN1C(=O)c2c(C)nc3ccccc3c2C1=O,13.7%,
COCCCN1C(=O)N(c2ccc(F)cc2)C(=O)C1CC(=O)Nc1ccc(OC)cc1 (configuration not stated),5.01%,
Cc1cc(C)c([N+](=O)[O-])cc1-c1ccc(/C=N/NC(=O)c2nonc2N)o1,6.08%,
NC(=S)N/N=C/c1ccc(-c2cccc([N+](=O)[O-])c2)o1,0.68%,
O=C(NNC(=O)c1ccccc1O)c1ccc(-c2ccc([N+](=O)[O-])cc2)o1,5.68%,

SMILES,inhibition,outcome
N=C(c1cccc([N+](=O)[O-])c1)N1CCCCCC1,,inactive
Cc1ccc(C(=O)OCc2cn3ccccc3n2)cc1,15.5%,
COc1cccc(NC(=O)N2CCN(c3nnnn3-c3ccccc3)CC2)c1,9.9%,
Cc1ccc(-n2nc(C)c3c(C)c(CCC(=O)O)c(C)nc32)cc1,,inactive
Cc1cc(=O)nc2c3ccccc3n(C(C)C(=O)NCCC(C)C)n12 (configuration not stated),,inactive
O=C(COc1ccc(S(=O)(=O)N2CCCC2)cc1)NCCC1=CCCCC1,22.5%,
CCN(CC)CCCNC(=O)c1cn(CCOC)c(=O)c2c1c1ccccc1n2C,0.68%,
Cc1cc(C)cc(-n2nnc(C(=O)NCc3ccco3)c2N)c1,8.87%,
COc1ccc(-n2nc(C(=O)NCc3ccco3)c3ccccc3c2=O)cc1,,inactive
CC1(C)CC2(CC(c3ccccc3F)c3ccc(O)c(O)c3O2)NC(=S)N1 (configuration not stated),4.95%,
CCN1CCN(Cc2cc(=O)oc3ccc(C)cc23)CC1,8.25%,
C=C(Cl)COc1ccc2c(CCC)cc(=O)oc2c1,4.09%,
CCc1ccc2c(CN3CCC(C(=O)OC)CC3)cc(=O)oc2c1,,inactive
CCc1cc2c(CN3CCN(CC)CC3)cc(=O)oc2cc1O,14.2%,
COc1ccc(S(=O)(=O)N2CCOC2CNC(=O)C(=O)NCc2ccccn2)cc1 (configuration not stated),,inactive
CC(C)C(C(=O)OCC(=O)c1ccc2c(c1)NC(=O)CO2)N1C(=O)c2ccccc2C1=O (configuration not stated),,inactive
COCCNC(C)C(=O)C12CC3CC(CC(C3)C1)C2 (configuration not stated),1.35%,
Oc1ccc(/C=N/N2CCCCC2)c(O)c1O,,inactive
O=C(c1cc2ccccc2o1)N1CC=C(c2ccccc2)CC1,10.7%,
O=C(CCC(=O)NNc1nc2ccccc2c2nc(-c3ccccc3)nn12)NCCCN1CCOCC1,0.82%,
Cc1ccc2nsnc2c1S(=O)(=O)N(CCO)Cc1cc2cc3c(cc2[nH]c1=O)OCCO3,2.05%,
CCn1c(SCC(=O)NCC(=O)Nc2ccc(F)cc2)nnc1-c1ccncc1,2.73%,
CCn1c(=O)cc(SCC(=O)NCc2ccc(C)o2)c2ccccc21,8.19%,
Cc1cccc(OCc2nc3ccccc3c(=O)n2N)c1,,inactive

# Reference: PubChem BioAssay AID1117361 (Southern Research Institute, 2015)
